# ChEMBL document CHEMBL5308541, “MAIP: An Open-Source Tool to Enrich High-Throughput Screening Output and Identify Novel, Druglike Molecules with Antimalarial Activity” (ACS Med Chem Lett, 2023)
# About 410 (8.5%) of roughly 4,800 compounds showed an effect of 50% or more. Only a selection was taken, and strong results are over-represented in it overall.
# System: Plasmodium falciparum
# Experiment: Confirmatory screen in NF54 pLDH assay, in single point, at 2uM, 72h
# Type: functional, Erythrocyte
# Settings: timepoint 72 hour
row,SMILES,% Inhibition [%]
1,O=C1CN(C(=O)c2ccnc3ccccc23)CCN1Cc1ccccc1F,63
2,Cc1cc(N2CCC(NCCc3c[nH]cn3)CC2)nc(-c2ccccc2)n1,11
3,CCN1CCN([C@H]2CCN(c3ccnc4ccncc34)C2)CC1,98
4,CCCN(CCN1CCN(CC)CC1)c1nc(-c2ccccn2)nc2c1CCC2,10
5,N#Cc1cccc(Cl)c1N1CCC(N2CCCC2)CC1,38
6,Nc1ccc(Nc2ccc(F)cc2)c2ccncc12,70
7,NCC1(O)CCN(c2ccnc3cc(F)c(Cl)cc23)CC1,97
8,Brc1ccc2[nH]c3c(c2c1)CCCC3NC1CCc2[nH]cnc2C1 (configuration not stated),104
9,CN(C)C1(CNc2nc(C(F)(F)F)nc3cc4c(cc23)OCO4)CCCCCC1,49
10,COc1cc2nc(-c3ccc(F)c4cccnc34)nc(N)c2cc1OC,102
11,O[C@@]1(c2c[nH]nn2)CCN(c2ccnc3cc(Cl)ccc23)C1,98
12,OCC1CCCN1CCCCNC1CC2(CCC2)Oc2ccccc21 (configuration not stated),-5
13,Cc1ccc2nc(CCCNC3CCN(c4cc(C)nc(N)n4)CC3)oc2c1,59
14,Cc1nc(-c2ccccn2)nc(NC2CCN(CC(F)F)CC2)c1C,24
15,CNc1nc(C)cc(N[C@@H]2COc3ccccc3C2)n1,89
16,CN1CCC(Oc2ccc(NC(=O)c3cn4ccnc4s3)cn2)CC1,92
17,CN(C)Cc1cccc(CCNCc2csc(-c3ccc(C(F)(F)F)cc3)n2)c1,88
18,Cc1sc2nc(-c3ccccn3)nc(NCCc3nccn3C)c2c1-c1ccccc1,65
19,Cc1ccc2nc(NC[C@H]3CCN(C4CC4)C3)cc(C)c2c1,100

row,SMILES,% Inhibition [%]
1,COC(=O)c1cn(CCNc2ccnc3cc(Cl)ccc23)cc2c(O)nnc1-2,103
2,COc1ccc2nc3cc(Cl)ccc3c(O)c2c1,39
3,Fc1ccc(-n2cc(CNCCC3CCN(c4ccncc4)CC3)cn2)cc1,102
4,Cc1nc2ccc(Oc3ccccc3)cc2c(O)c1CN(C)C1CCN(C)CC1,28
5,FC(F)(F)c1ccc(N2CCC[C@H](NC3CCN(Cc4ccco4)CC3)C2)nc1,38
6,Cc1ccc2nc(-c3cccc(NC(=O)c4ccc(OC(F)(F)F)c(Cl)c4)c3)[nH]c2n1,74
7,CN(CCCc1cc(-c2ccc(F)cc2)n[nH]1)CC1CCNCC1,17
8,COc1ccc2[nH]cc(C3=CCN(c4ccc5nnc(-c6ccccc6F)n5n4)CC3)c2c1,41
9,CN(C[C@H](O)COc1cccc(CNCCCOc2cccnc2)c1)C1CCCCC1,44
10,O=C(NC1CCN(CCOc2ccc(Cl)cc2)CC1)c1c[nH]c2ccncc2c1=O,100
11,Cc1ccc2[nH]cc(-c3cc(N4CCOCC4)nc(N)n3)c2c1,55
12,CCc1oc2ccccc2c1CNC[C@H](O)c1ccc(Cl)cc1,99
13,CCN1CCN(c2ccc(CNCc3cccc(O)c3)cc2F)CC1,85
14,Cc1cc(C)c(CN2CCN(C)CC2)cc1CNCCCn1ccnc1C,44
15,CCOc1ccc2nc(N3CCC(N4CCC([C@H](O)c5cccnc5)CC4)CC3)nc(C)c2c1,8
16,COCCN1CC[C@H](CNC2CCN(c3ncc4ccc(F)cc4n3)CC2)C1,71
17,O=C(Nc1cncnc1N1CCCC1)c1cc(F)cc2[nH]cnc12,-8
18,CN1CCC(N2CCC(NC(=O)c3ccc(S(=O)(=O)N(C)C4CCCCC4)cc3)CC2)CC1,39
19,COCCN1CC[C@H](CN(C)c2ccnc3cc(Cl)ccc23)C1,102

row,SMILES,% Inhibition [%]
1,COCCNc1nc(N[C@@H](C)c2ccccc2)c2ccccc2n1,92
2,COCCN1CCC[C@@]2(CCN(c3ccnc4cc(Cl)ccc34)C2)C1,101
3,CCn1cc(-c2cccc(C(=O)N[C@@H](C)CN3CCc4ccccc4C3)c2)cn1,38
4,Cc1cc(N2CCC(N(C)Cc3cc(-c4ccccc4)n[nH]3)CC2)nc(N)n1,52
5,CCc1ccc2ncnc(NCCCN3CCN(CCO)CC3)c2c1,85
6,c1ccc(-c2ccnc(C3CCN(CC45CNCC4C5)CC3)n2)cc1 (configuration not stated),96
7,c1ccc2c(c1)CN(c1ncnc3[nH]ccc13)CC1(CCOCC1)O2,-5
8,C[C@H](Nc1nc(N)c2ccccc2n1)c1cccc(-n2cncn2)c1,29
9,OC1(c2ccc(Cl)cc2)CCN(C[C@@H]2CCCN3CCCC[C@H]23)CC1,88
10,Cc1ccccc1CN1CCC(CNc2c3c(nc4ccccc24)CCC3)CC1,103
11,O=C(NCCNc1ccnc2ccncc12)c1ccc(C(F)(F)F)cc1,43
12,Cc1cnccc1NCCNCc1cnc(N2CCCCC2)nc1,62
13,Cc1cc(NCCCN2CCC[C@H](O)C2)c2cc(F)ccc2n1,31
14,COC(CN(Cc1nc(N)nc(Nc2ccc(C)cc2)n1)Cc1nc(N)nc(Nc2ccc(C)cc2)n1)OC,94
15,OC[C@H](CNCc1cc2ccc(F)cc2[nH]1)c1ccccc1Cl,82
16,CC(CNc1nc(NCC(C)N2CCOCC2)c2cc(Cl)ccc2n1)N1CCOCC1 (configuration not stated),102
17,Oc1ccc(OC(F)(F)F)cc1-c1ccc2nccn2n1,92
18,O=C(CCc1nnc(-c2ccc(-c3ccccc3)cc2)o1)NC[C@@H]1CCCN2CCCC[C@H]12,86
19,CCNc1nc(C)cc(Nc2ccc(NC(=O)Nc3ccc(F)cc3F)cc2)n1,99
